# PubChem BioAssay (NCI)
# About 83,000 compounds went through this panel and 20% of them were active in at least one assay; those are over-represented in the sample as a whole.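 The endpoint reported here, percent growth, reads 100 for growth as untreated, 0 for no net growth and -100 for all cells dead.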 Values without a mark were called inactive. The source made the active and inactive calls. Rule for the calls: active = growth percent below 10; inactive = the rest.
# What was measured:
# Test in all cases: NCI-60 one-dose screen, 48 h (100 = growth as untreated, 0 = no growth, -100 = all killed)
# HCT-15 colon = conditions: 10 µM unless noted
# HT29 colon = conditions: 10 µM unless noted
# SNB-75 CNS = conditions: 10 µM unless noted
# SNB-19 CNS = conditions: 10 µM unless noted
# U251 CNS = conditions: 10 µM unless noted
# PC-3 prostate = conditions: 10 µM unless noted
# SK-MEL-5 melanoma = conditions: 10 µM unless noted
# UACC-62 melanoma = conditions: 10 µM unless noted
# LOX IMVI melanoma = conditions: 10 µM unless noted
# SK-MEL-28 melanoma = conditions: 10 µM unless noted
# SK-MEL-2 melanoma = conditions: 10 µM unless noted
# EKVX NSCLC = conditions: 10 µM unless noted
# SN12C renal = conditions: 10 µM unless noted
# UO-31 renal = conditions: 10 µM unless noted
# ACHN renal = conditions: 10 µM unless noted
# CAKI-1 renal = conditions: 10 µM unless noted
# A498 renal = conditions: 10 µM
# HL-60(TB) leukemia = conditions: 10 µM unless noted
# CCRF-CEM leukemia = conditions: 10 µM unless noted
# TK-10 renal = conditions: 10 µM unless noted
Structure (SMILES),growth (HCT-15 colon),growth (HT29 colon),growth (SNB-75 CNS),growth (SNB-19 CNS),growth (U251 CNS),growth (PC-3 prostate),growth (SK-MEL-5 melanoma),growth (UACC-62 melanoma),growth (LOX IMVI melanoma),growth (SK-MEL-28 melanoma),growth (SK-MEL-2 melanoma),growth (EKVX NSCLC),growth (SN12C renal),growth (UO-31 renal),growth (ACHN renal),growth (CAKI-1 renal),growth (A498 renal),growth (HL-60(TB) leukemia),growth (CCRF-CEM leukemia),growth (TK-10 renal)
O=C1NC(=O)C(=Cc2cn(CCCCCCn3c4ccccc4c(=O)c4ccccc43)c3ccccc23)C(=O)N1,75.1%,97.2%,94.5%,86%,90.4%,84%,90.5%,63.5%,83.8%,102%,94%,89.8%,91.1%,63.9%,101%,97.6%,-49.3% (active),78.7%,80.6%,
CN(C)C1C(=O)C(C(N)=O)=C(O)C2(O)C(=O)C3=C(O)c4c(O)cccc4C(C)(O)C3CC12.[Cl][Sb]([Cl])[Cl] (stereo not given),26.7%,38.5%,40.5%,36.6%,10.8%,15.9%,15.6%,26.4%,25.8%,47%,-7.83% (active),41%,,54.7%,59%,12.3%,,31.4%,17%,42.4%
CCCC(C)C1(CC)C(=O)NC(=O)N(C)C1=O (stereo not given),107%,94.6%,98.8%,104%,92.1%,85.8%,89.1%,90.8%,98.6%,116%,85.4%,105%,,82.3%,107%,95.7%,91.8%,94.8%,93.9%,92.6%
CCCCN1CCCC[C@@H]1C(=O)N[C@H](C(=O)N(C)[C@H](C[C@@H](OC(C)=O)c1nc(C(=O)NC2CCC(C(=O)OC)CC2)cs1)C(C)C)C(C)C (stereo not given in full),30.9%,14.8%,-4.95% (active),24%,15.5%,29.1%,38.4%,33.3%,35.6%,72.1%,35.5%,34.8%,46.3%,52.8%,,,22.3%,-30.4% (active),5.58% (active),55.6%
O=[N+]([O-])/C=C\c1ccc(Cl)c(Cl)c1,26.1%,-40.4% (active),42%,61.5%,19.3%,70.1%,56.3%,58.9%,-30.7% (active),89.7%,84%,91.8%,77.5%,35.4%,,,,34.6%,33.6%,82.7%
O=[N+]([O-])c1cc([N+](=O)[O-])c(Nn2c3ccccc3c3ccccc32)c([N+](=O)[O-])c1,2.82% (active),-4.7% (active),-19.7% (active),25.8%,8.04% (active),-10.5% (active),-75.9% (active),-16.7% (active),7.47% (active),11.9%,-50.4% (active),6.19% (active),5.01% (active),-3.91% (active),,,-43.2% (active),-30.3% (active),-0.784% (active),0.75% (active)
CC12CCC=CC1CCC1C2CCC2(C)C(c3ccc(=O)oc3)CCC12O (stereo not given),-71.7% (active),-66.5% (active),-56.7% (active),-99.9% (active),-77.2% (active),-19.6% (active),-56.6% (active),-65.4% (active),-83.8% (active),-31.1% (active),-34.4% (active),-90.1% (active),,-94.5% (active),-89.9% (active),-61.3% (active),-19.9% (active),-28% (active),-16.6% (active),-69.8% (active)
COC(=O)[C@@H](C)C[C@H](Cc1ccccc1)NC(=O)c1csc([C@@H](C[C@H](C(C)C)N(C)C(=O)[C@@H](NC(=O)[C@H]2CCCCN2C)C2CCCCC2)OC(C)=O)n1,10.8%,-0.416% (active),5.81% (active),64.5%,-19.4% (active),5.7% (active),-56.2% (active),36.3%,12.5%,38%,11.2%,25%,12.6%,31.7%,11.4%,14.5%,-10.2% (active),-51.9% (active),0.645% (active),
CCOC(=O)C(Cc1ccc(N(CCCl)CCCl)cc1)NC(=O)C(CC(C)C)NC(C)=O (stereo not given),35%,8.7% (active),41.6%,57.6%,25.5%,60.9%,60.8%,13.1%,-15.6% (active),6.21% (active),-2.13% (active),114%,,-48.7% (active),8.89% (active),-20.7% (active),86.5%,13.1%,12.3%,21.3%
CC[C@H](C)[C@H](NC(=O)c1nccn1C)C(=O)N(C)[C@H](C[C@@H](OC(C)=O)c1nc(C(=O)N[C@@H](Cc2ccccc2)C[C@H](C)C(=O)OC)cs1)C(C)C,10.5%,-6.75% (active),15.8%,37.3%,9.94% (active),25.2%,-0.799% (active),55.7%,17.6%,51.2%,28.5%,52.8%,,47.3%,42.3%,33.8%,-9.78% (active),,15.9%,41.9%
COc1cc2c(cc1OCc1ccccc1)C(CC(C)C)=[N+](C)CC2,99.4%,63.3%,64.9%,69%,49.1%,62.8%,75.9%,81.9%,91.1%,95.1%,82.1%,68.6%,,87.9%,99.2%,96.2%,95.9%,73%,73.1%,94%
COC(=O)[C@@H](C)C[C@H](Cc1ccccc1)NC(=O)c1csc([C@@H](C[C@H](C(C)C)N(C)C(=O)C2(NC(=O)[C@H]3CCCCN3C)CCC2)OC(C)=O)n1,17.1%,5.81% (active),28.5%,73.2%,6.93% (active),19.4%,-43.7% (active),40%,12.7%,57%,29.5%,31.7%,29.8%,43.3%,28.8%,27.7%,-2.79% (active),-51.8% (active),10% (active),
COc1ccc(C(O)(C(=O)O)c2ccc(OC)cc2)cc1,95.7%,81.4%,101%,96.9%,93.9%,77.8%,93.6%,85.7%,93.6%,103%,78.8%,85%,,87.6%,85.8%,100%,95.3%,96.9%,79.8%,88.2%
COC(=O)[C@H](Cc1ccccc1)NNC(=O)c1csc([C@@H](C[C@H](C(C)C)N(C)C(=O)[C@@H](NC(=O)[C@H]2CCCCN2C)C2CC2)OC(C)=O)n1,13.9%,4.57% (active),49.2%,65.2%,4.68% (active),13.9%,-42.3% (active),33.7%,13.6%,48.3%,30.6%,29.9%,24.3%,42.8%,24.8%,21.4%,-3.69% (active),-55.4% (active),-2.7% (active),
